# Measured values: PubChem BioAssay (NCI)
# Compounds without any hit were thinned out: in the full panel of roughly 83,000, 20% have a hit.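 Method: cells in 96-well plates; compound added at one concentration; 48 h incubation; percent growth measured; values under 10 scored active.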 Unmarked numbers belong to inactive results. Calls of active or inactive are those of the source.
# Key:
# Assay in all cases: NCI-60 one-dose screen, 48 h (100 = growth as untreated, 0 = no growth, -100 = all killed)
# Conditions in all cases: 10 µM unless noted
# T-47D breast = system: T-47D breast
# BT-549 breast = system: BT-549 breast
# MDA-MB-435 melanoma = system: MDA-MB-435 melanoma
# SW-620 colon = system: SW-620 colon
# MCF7 breast = system: MCF7 breast
# HCT-116 colon = system: HCT-116 colon
# KM12 colon = system: KM12 colon
# HCC-2998 colon = system: HCC-2998 colon
Compound,growth (T-47D breast),growth (BT-549 breast),growth (MDA-MB-435 melanoma),growth (SW-620 colon),growth (MCF7 breast),growth (HCT-116 colon),growth (KM12 colon),growth (HCC-2998 colon)
CC1OC(O[C@@H]2[C@H](O)C(CO)OC(O[C@H]3COC(O[C@H]4CC[C@]5(C)[C@H]6CC[C@]78OC[C@@]9(CC[C@](C)(C=O)C[C@H]97)C(=O)C[C@@]8(C)[C@]6(C)CC[C@H]5C4(C)C)[C@@H](O)[C@@H]3O)[C@H]2OC2OC[C@@H](O)[C@@H](O)[C@@H]2O)[C@@H](O)[C@@H](O)[C@H]1O (stereo partly specified),81.3%,104%,105%,104%,87.7%,89.1%,97%,
CCOC(=O)/C(F)=C/C1CC1C1CCCCC1 (stereo unspecified),102%,124%,102%,101%,92.2%,97.2%,104%,
N#Cc1ccc(S(=O)(=O)Nc2ccc(-c3cnc(N)[nH]3)cc2)cc1,101%,,108%,102%,90.7%,107%,103%,105%
O=C(Nc1cccc(-c2nc(-c3ccc(NC(=O)c4cccs4)cc3Cl)no2)c1)Nc1ccc(NC(=O)C2CC2)c(C(F)(F)F)c1,-50.2% (active),-19.1% (active),,-49.9% (active),-40% (active),1.27% (active),-65.5% (active),-55% (active)
O=S(=O)(Nc1ccc(C2CC2)cc1)c1ccc(-c2cnc(C3CC3)o2)cc1,51.5%,76.3%,,33.8%,33.3%,48.5%,48.3%,91.1%
COc1ccc(CN2C(=O)/C(=C/c3nc(CO)cs3)SC2=S)cc1,53%,,89.7%,77.8%,12%,75%,9.43% (active),109%
O=S(=O)(Nc1cc(Cl)c(F)c(Cl)c1)c1ccc(-c2cnc(C3CC3)o2)cc1,29.8%,66.8%,,23.8%,20.2%,27.3%,26.1%,67.4%
O=S(=O)(Nc1ccc(I)c(Cl)c1)c1ccc(-c2cnc(C3CC3)o2)cc1,26.9%,57.1%,,15.3%,17%,26.6%,32%,59.1%
Cc1ccc(NC(=O)c2cc(/C=C/C(=O)NO)cc(C(F)(F)F)c2)cc1Nc1nccc(-c2cccnc2)n1,-5.93% (active),,-2.82% (active),-38.8% (active),-17.5% (active),-12.9% (active),16.4%,-0.0369% (active)
CNC(=O)c1cc(Oc2ccc3nc(NC(=O)c4ccc(CN5CCN(C)CC5)c(C(F)(F)F)c4)sc3c2)ccn1,38%,,53.9%,11.4%,28.9%,31.7%,46.8%,70.5%
COC(=O)c1c(C(=O)OC)c2n(CC(=O)Nc3cccc4cccnc34)c3ccccc3n2c1C(=O)c1ccc(C)cc1,83.4%,110%,,95.1%,93.4%,49.5%,109%,103%
O=C(NNc1nc2cc(F)ccc2n2cncc12)c1cnccn1,33.7%,,25%,24.5%,14.8%,23%,20.8%,19.9%
CCN(CC)Cc1c(-c2cccc(OC(F)(F)F)c2)[nH]c2ccc(N3CCCC3)cc2c1=O,103%,87.7%,,92.3%,78.4%,101%,95.9%,87%
CC(=O)Nc1ccc(NC(=O)Nc2cccc(-c3nc(-c4ccc(NC(=O)c5cccnc5)cc4Cl)no3)c2)cc1C(F)(F)F,-43.7% (active),-29.9% (active),,-62.8% (active),-61.3% (active),-47.4% (active),-46.2% (active),
CC1=C2C(=C[C@@](C)(COS(N)(=O)=O)[C@@H]2O)C(=O)[C@](C)(O)C12CC2,71.8%,60.2%,,85.3%,61.7%,70%,99.5%,61.7%
CN1C(=O)N(C)C2C1NN=c1s/c(=C\c3ccccn3)c(=O)n12 (stereo unspecified),108%,,88.5%,99.3%,91.9%,108%,91.6%,104%
O=C1/C(=C/c2ccccc2[N+](=O)[O-])Oc2ccc(O)cc21,44.2%,49.9%,,-14.7% (active),6.93% (active),-20.5% (active),64.2%,
C#C[C@]1(O)CC[C@H]2[C@@H]3CC=C4c5sc(-c6ccccn6)nc5CC[C@]4(C)[C@H]3CC[C@@]21C,85.3%,59.8%,,74.2%,49.3%,62%,85.7%,92.5%
CC(=O)Nc1ccc(NC(=O)Nc2cccc(-c3nc(-c4ccc(NC(=O)c5cccs5)cc4Cl)no3)c2)cc1C(F)(F)F,-59.4% (active),-26.7% (active),,-51.3% (active),-58.1% (active),-22.2% (active),-50.1% (active),-65.1% (active)
CC1CCc2c(sc3nc(SCC(=O)N/N=C/c4ccc(Cl)cc4)n(-c4ccccc4)c(=O)c23)C1 (stereo unspecified),103%,,101%,107%,90.5%,89.7%,103%,112%
COc1ccc(NS(=O)(=O)c2ccc(-c3cnc(C4CC4)o3)cc2)cc1Cl,30.3%,57.5%,,22.6%,17.4%,26.7%,22.7%,53.1%
O=S(=O)(Nc1ccc2c(c1)OC(F)(F)O2)c1ccc(-c2cnc(C3CC3)o2)cc1,31.6%,52.1%,,23.7%,19.9%,23.7%,30.9%,72.8%
O=C(Nc1cccc(-c2nc(-c3ccc(NC(=O)c4cccnc4)cc3Cl)no2)c1)Nc1ccc(NC(=O)C2CC2)c(C(F)(F)F)c1,-51.1% (active),-39.5% (active),,-59.9% (active),-66.8% (active),-52.8% (active),-63.9% (active),-69.6% (active)
CCOC(=O)Nc1ccc(-c2nc(-c3cccc(O)c3)c(-c3ccnc(Br)c3)[nH]2)cc1,14%,35.4%,,28.2%,13.9%,19.2%,22.3%,56.2%
O=C(CN1CCN(c2cc(=O)n(-c3ccccc3)c3ccccc23)CC1)Nc1ccc([N+](=O)[O-])cc1,64.9%,94.5%,,92.3%,88.2%,92.6%,92.9%,105%
COc1ccc(Oc2ccc(C3CC(c4cc(OC)c(OC)c(OC)c4)=NN3C(C)=O)cc2)cc1 (stereo unspecified),9.08% (active),45.5%,,46.9%,10.1%,19.5%,27.5%,42.2%
C#C[C@]1(O)CC[C@H]2[C@@H]3CC=C4c5sc(Nc6cc(OC)ccc6OC)nc5CC[C@]4(C)[C@H]3CC[C@@]21C,22.8%,30.2%,,18.4%,-2.69% (active),19.3%,24.6%,62.4%
CCC(=O)Nc1cc(Nc2cc(NC3CC3)n3ncc(C#N)c3n2)ccc1C,6.41% (active),29.5%,,17.4%,3.83% (active),19.2%,32.5%,41.6%
O=C(Nc1ccc(-c2nc(-c3cccc(O)c3)c(-c3ccnc(Br)c3)[nH]2)cc1)c1ccccc1,-6.8% (active),40.6%,,10.5%,0.42% (active),18.1%,12.9%,26.3%
